Assay outcomes from PubChem.
HCMV antiviral = human cytomegalovirus inhibition; HFF cells, HCMV-luciferase reporter, 72 h; stronger effect = lower value; activity change, negative = inhibition, % at 57.5 µM; hit rate 4.5% among 410,000; AID 1259415; in the data active = activity change below about -60%; inconclusive = no clear call, values can overlap the other calls; inactive = above about -39%
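Cell-based, HFFs, 1000 cells/well, 16 h 37C; cpds in DMSO + HCMV-luc, MOI 1 PFU/cell; 72 h 37C; OneGlo luminescence after 5 min RT; norm. to buffer vs Salinomycin 10uM.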
FMDV inh = antivirals against foot and mouth disease virus; Potency, µM (series often up to 57.9 µM), for the others: top-dose activity change, negative = inhibition, hits mostly inhibitors; AID 1159524; FMDV antiviral cell-based qHTS; hit rate 1.2% among 410,000; calls by dose curve; tested in HEK293T cells; note: read-out not given here; potency is the fitted concentration of half-maximal effect; nearly all actives have a fitted effect of over 45% in size
Vaccinia Venus = inhibitors of vaccinia virus (Venus reporter); Potency, µM (top dose mostly 36.5 µM), inactives show at the highest dose activity change, negative = inhibition, usual class: inhibitors; hit rate 0.46% among 330,000; Vaccinia virus Venus reporter expression, fluorescence; calls by dose curve; tested in A549 cells; note: potency is the fitted concentration of half-maximal effect; nearly all actives have a fitted effect of over 30% in size
LASV entry inh = inhibitors of Lassa virus binding or cell entry; hit rate 1.2% among 300,000; Potency, µM (titrated, usually from 37.9 µM), for inactives: at the highest dose activity change, negative = inhibition, most hits filed as inhibitors; Lassa virus pseudotype entry inhibition, cell reporter; AID 540256; calls by dose curve; tested in HEK293 cells; note: potency is the fitted concentration of half-maximal effect; nearly all actives have a fitted effect of over 50% in size
MARV entry inh = inhibitors of Marburg virus binding or cell entry; Marburg virus pseudotyped entry inhibition, cell reporter; Potency, µM (top dose mostly 37.8 µM), for the others: top-dose activity change, negative = inhibition, usual class: inhibitors; hit rate 1.8% among 300,000; AID 540276; calls by dose curve; tested in HEK293 cells; note: potency is the fitted concentration of half-maximal effect
VACV mCherry inh = inhibitors of vaccinia virus infection (mCherry reporter signal); Vaccinia virus mCherry reporter infection, fluorescence; Potency, µM (titrated, usually from 36.5 µM), without a hit: at the highest dose activity change, negative = inhibition, actives largely listed as inhibitors; hit rate 0.63% among 310,000; calls by dose curve; tested in A549 cells; note: potency is the fitted concentration of half-maximal effect; nearly all actives have a fitted effect of over 35% in size
* marks the source's active call; other numbers are inactive results; ! = repeats disagree; [ ] = dose if it differs, or a comment. Compounds with a hit are over-represented: about 6.5% of the library has one in this group of screens. % is set by controls: 0 for no effect and ±100 for the full control effect.

C[n+]1c(-c2ccccc2)cc2c(=Cc3ccccc3)c3ccccc3n21 was read as HCMV antiviral -99*, FMDV inh 3.5µM*, Vaccinia Venus 152%, LASV entry inh 7.9µM*, MARV entry inh inconclusive and VACV mCherry inh inactive.
For CCn1c(SCC(=O)N/N=C/c2ccccc2OCC(=O)O)nnc1-c1ccccc1 the results were FMDV inh -21%.
CN(C/C=C/C#CC(C)(C)C)Cc1cccc2ccccc12 was read as HCMV antiviral -80*, FMDV inh inconclusive, Vaccinia Venus -21% and VACV mCherry inh -6%.
`O=C1Nc2ccccc2[C@@]12O[C@H](COc1ccccc1)CC1=C2CCC1` gave MARV entry inh 10%[14.2 µM].
For O=C(N/N=C/c1ccccc1)c1c(O)c2ccccc2[nH]c1=O the results were HCMV antiviral -92*, FMDV inh 1%, Vaccinia Venus -19%, LASV entry inh inconclusive, MARV entry inh 5% and VACV mCherry inh -25%.
For COc1cccc(C(=O)/C=C/c2ccc(OCC#N)c(OC)c2)c1 the results were HCMV antiviral -100*, FMDV inh inconclusive, Vaccinia Venus inconclusive, LASV entry inh inconclusive, MARV entry inh 15µM* and VACV mCherry inh inconclusive.
`Cc1csc(SCc2nnc(-c3ccccc3Br)o2)n1` gave HCMV antiviral 158, Vaccinia Venus -4%, LASV entry inh -25%, MARV entry inh -13% and VACV mCherry inh 2%.
For COc1ccc(C(NC(C)=O)c2ccc3cccnc3c2O)cc1OC (configuration not stated) the results were Vaccinia Venus inconclusive and VACV mCherry inh 7.9µM*.
For Cc1cc(C)cc(Oc2c(C(F)(F)F)oc3cc(OCC(=O)NC4CCCCC4)ccc3c2=O)c1 the results were HCMV antiviral 4, FMDV inh -17%, Vaccinia Venus 1%, LASV entry inh 14%[46.1 µM], MARV entry inh -2%[46.1 µM] and VACV mCherry inh -9%.
Screening COC(=O)[C@@H]1CCCN1C(=O)c1c(OC)cc(=O)n2c1CCN(Cc1ccc3c(c1)CCO3)CC2 returned FMDV inh -5%, Vaccinia Venus 2% and VACV mCherry inh -8%.
`O=C(CCl)N1CCN(C(=O)C2COc3ccccc3O2)CC1` (configuration not stated) gave HCMV antiviral -8, FMDV inh inconclusive, Vaccinia Venus inconclusive, LASV entry inh inconclusive, MARV entry inh inconclusive and VACV mCherry inh inconclusive.
For CCOC(=O)c1cccn1C1C(=O)N(Cc2ccc(Cl)nc2)c2ccc(F)cc21 (configuration not stated) the results were HCMV antiviral 9.
Screening CCc1ccccc1NC(=O)Cn1c(=O)ccc2cc(S(=O)(=O)N3CCCC3)ccc21 returned HCMV antiviral -2, FMDV inh -27%, Vaccinia Venus 7%, LASV entry inh inconclusive and VACV mCherry inh -3%.
CC(=O)Nc1ccc(NC(=S)NC(=O)/C=C/c2ccc(Cl)cc2)cc1 was read as HCMV antiviral -13, FMDV inh 0%, Vaccinia Venus -2%, LASV entry inh -10%, MARV entry inh inconclusive and VACV mCherry inh inactive.
CCc1cccc(NC(=O)CCNS(=O)(=O)c2cc(Br)cnc2N)c1 was read as HCMV antiviral -77* and FMDV inh 28%.
`O=C(NCc1ccccc1Cl)O[C@H]1CC[C@@]23CCCN2C(=O)CCC[C@H]3[C@H]1Cc1ccccc1` gave HCMV antiviral -2.
O=C(CSc1nc2c([nH]c3ccccc32)c(=O)n1-c1ccccc1)N1CCc2ccccc21 was read as HCMV antiviral 1, FMDV inh -7%, Vaccinia Venus -7%, LASV entry inh -12%[46.1 µM] and VACV mCherry inh -5%.
Screening NC(=S)N/N=C/c1ccccc1[N+](=O)[O-] returned HCMV antiviral -37, FMDV inh -4%, Vaccinia Venus 2.2µM*, LASV entry inh -12%, MARV entry inh -3%[46.1 µM] and VACV mCherry inh 2µM*.
`NC(=S)N/N=C/c1ccc(C(F)(F)F)cc1` gave HCMV antiviral -88*, FMDV inh -4%, Vaccinia Venus inconclusive, LASV entry inh inconclusive, MARV entry inh -21% and VACV mCherry inh 1.8µM*.
For O=C(Nc1nc2ccccc2s1)c1ccc(N2CCCCC2)c([N+](=O)[O-])c1 the results were HCMV antiviral -72*, FMDV inh -50%, Vaccinia Venus -24%, LASV entry inh inconclusive, MARV entry inh inconclusive and VACV mCherry inh -12%.
`COc1ccc(N2CCc3c(C)nc4c(OC)cc(OC)cc4c32)c(OC)c1` gave HCMV antiviral -20, FMDV inh 0%, LASV entry inh inconclusive and MARV entry inh 12µM*.
COc1ccc2cc(C(=O)C3CCCN(Cc4cccc(C)n4)C3)ccc2c1 (configuration not stated) was read as HCMV antiviral -67*, FMDV inh inconclusive, Vaccinia Venus inconclusive, LASV entry inh inconclusive, MARV entry inh 22µM* and VACV mCherry inh inconclusive.
`O=[N+]([O-])c1ccc(-c2ccccc2)c([As](=O)(O)O)c1` gave HCMV antiviral -91*, FMDV inh -24%, Vaccinia Venus -2% and VACV mCherry inh inactive.
For Cc1cccc(-n2c(C)nc3c(cnn3-c3ccc(F)cc3)c2=O)c1 the results were HCMV antiviral inconclusive, FMDV inh -25%, Vaccinia Venus inconclusive, LASV entry inh -6%, MARV entry inh inconclusive and VACV mCherry inh inconclusive.
CC(C)CNc1c2c(nc3ccccc13)CCC2 was read as HCMV antiviral -68*, FMDV inh inconclusive, Vaccinia Venus inconclusive, LASV entry inh inconclusive, MARV entry inh inconclusive and VACV mCherry inh -28%.
Screening O=C(Nc1ccc2c(c1)Cc1cc([N+](=O)[O-])ccc1-2)C(F)(F)F returned HCMV antiviral inconclusive, FMDV inh 2%, Vaccinia Venus -12%, LASV entry inh 7%, MARV entry inh 20% and VACV mCherry inh -17%.
For Cc1nc2ccccc2c2oc(C(=O)NCCN3CCN(C)CC3)cc12 the results were HCMV antiviral -70*, FMDV inh 0%, Vaccinia Venus 5% and VACV mCherry inh 1%.
For Cc1cccc(-n2c(-c3ccco3)nc3c(cnn3-c3ccc(F)cc3)c2=O)c1 the results were HCMV antiviral -65*, FMDV inh 0%, Vaccinia Venus -7%, LASV entry inh -31%[46.1 µM], MARV entry inh 4%[46.1 µM] and VACV mCherry inh -25%.
For COC(=O)C1=C(C(=O)OC)[C@@H]2N(Cc3ccccc3)c3ccccc3[C@@]23C[C@@H](C(=O)OC)N(C(=O)NCCBr)C3=N1 the results were MARV entry inh 8%[14.2 µM].
`CCOC(=O)c1cnc2ccc(OCC)cc2c1NCCc1ccc(OC)c(OC)c1` gave HCMV antiviral -9, FMDV inh 28µM*, Vaccinia Venus -15%[7.34 µM], LASV entry inh inconclusive, MARV entry inh inconclusive and VACV mCherry inh -11%[7.34 µM].
Screening Cn1c(=O)n(-c2ccc(F)c(Cl)c2)c(=O)c2sc3ccccc3c21 returned HCMV antiviral -18, FMDV inh 4%, Vaccinia Venus -3%, LASV entry inh 2%[46.1 µM], MARV entry inh -7%[46.1 µM] and VACV mCherry inh 7%.
For CCOc1ccc(-c2ccc(NS(=O)(=O)c3ccc(C)cc3)cc2)nn1 the results were HCMV antiviral -10, FMDV inh 29%, Vaccinia Venus -5%, LASV entry inh -1%[46.1 µM] and VACV mCherry inh -9%.
